Data taken from PubChem BioAssay (NCI).
Compounds without any hit were thinned out: in the full panel of roughly 79,000, 15% have a hit. Calls of active or inactive are those of the source. Rule as the data show it: active = growth inhibition above about 70%; inactive = the rest.

Experiments:
[1] = NCI Yeast Anticancer Drug Screen. Data for the rad52 strain (AID 147);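 also: 0% = growth of vehicle-treated control cultures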; conditions: S. cerevisiae rad52 mutant growth inhibition, active compounds read high
In short: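 Here a repair-compromised yeast strain receives each compound; its growth is then quantified and normalised to vehicle-only controls.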

[2] = NCI Yeast Anticancer Drug Screen. Data for the rad50EPP+ strain (AID 151);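 also: 0% = growth of vehicle-treated control cultures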; conditions: S. cerevisiae rad50 mutant strain, active compounds read high
In short: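 Read-out is yeast growth inhibition relative to vehicle; cells used were the rad50EPP+ strain.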

[3] = NCI Yeast Anticancer Drug Screen. Data for the mgt1 strain (AID 153); conditions: S. cerevisiae mgt1 mutant growth inhibition, active compounds read high
In short: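 Measured: inhibition of mgt1 yeast growth by compound, normalized to vehicle-treated cultures.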

[4] = NCI Yeast Anticancer Drug Screen. Data for the rad50 strain (AID 155);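 also: 0% = growth of vehicle-only cultures of the same strain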; conditions: S. cerevisiae rad50 strain growth inhibition, active compounds read high
In short: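 Growth of the mutant yeast was measured after compound exposure and referenced to vehicle-treated cultures.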

[5] = NCI Yeast Anticancer Drug Screen. Data for the mec2-1 strain (AID 157); conditions: S. cerevisiae mec2-1 strain, active compounds read high
In short: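 Using mec2-1 yeast: add compound, measure growth, express inhibition versus vehicle-treated cultures.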

[6] = NCI Yeast Anticancer Drug Screen. Data for the rad14 strain (AID 159);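 also: 0% = growth of vehicle-treated control cultures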; conditions: S. cerevisiae rad14 strain growth inhibition, active compounds read high
In short: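 Here, inhibition of yeast growth was measured after compound exposure, using a strain with a genetic defect in DNA damage repair and vehicle-treated cultures as the reference.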

[7] = NCI Yeast Anticancer Drug Screen. Data for the sgs1 mgt1 strain (AID 161);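 also: 0% = growth of cultures given vehicle only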; conditions: S. cerevisiae sgs1 mgt1 strain, active compounds read high
In short: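 This yeast growth screen uses a strain with defined DNA-repair lesions; compound-treated growth is compared with vehicle-treated growth.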

[8] = NCI Yeast Anticancer Drug Screen. Data for the CLN2oe strain (AID 163);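 also: 0% = growth of vehicle-only control cultures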; conditions: S. cerevisiae CLN2oe strain, active compounds read high
In short: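 Whole-cell yeast growth assay. A strain engineered for altered cell-cycle control received compound, and inhibition relative to vehicle-treated cultures was recorded.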

[9] = NCI Yeast Anticancer Drug Screen. Data for the cln2 rad14 strain (AID 165);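 also: 0% = growth equal to vehicle treated cultures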; conditions: S. cerevisiae cln2 rad14 strain, active compounds read high
In short: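 Yeast strain cln2 rad14, bearing defects in cell cycle control and DNA repair, serves as the test system; values reflect growth inhibition compared with vehicle.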

[10] = NCI Yeast Anticancer Drug Screen. Data for the bub3 strain (AID 167); conditions: S. cerevisiae bub3 mutant strain, active compounds read high
In short: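 Whole-cell yeast assay. The mutant strain was incubated with compounds, and growth inhibition was determined by comparison with vehicle-treated cells.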

[11] = NCI Yeast Anticancer Drug Screen. Data for the wt2 strain (AID 169);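 also: 0% = growth of vehicle-treated yeast cultures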; conditions: S. cerevisiae wt2 strain growth inhibition, active compounds read high
In short: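 Treated yeast vs. vehicle-treated yeast: growth inhibition determined.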

[12] = NCI Yeast Anticancer Drug Screen. Data for the mlh1 strain (AID 171);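 also: 0% = growth of vehicle-treated control cultures of the same strain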; conditions: S. cerevisiae mlh1 strain growth inhibition, active compounds read high
In short: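 A yeast strain with a defined genetic lesion serves as the test organism. Cultures receive compound or vehicle, and growth is measured.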

[13] = NCI Yeast Anticancer Drug Screen. Data for the sgs1 strain (AID 173);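 also: 0% = growth of vehicle-only control cultures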; conditions: S. cerevisiae sgs1 mutant, active compounds read high
In short: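 A genetically defined yeast mutant is incubated with the test compound, and its growth is compared to that of the same strain given vehicle.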

[14] = NCI Yeast Anticancer Drug Screen. Data for the mlh1 rad18 strain (AID 175); conditions: S. cerevisiae mlh1 rad18 strain growth inhibition, active compounds read high
In short: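 Steps: expose repair-defective yeast to compound; measure growth; express inhibition against vehicle-treated controls.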

[15] = NCI Yeast Anticancer Drug Screen. Data for the rad18 strain (AID 177); conditions: S. cerevisiae rad18 mutant growth inhibition, active compounds read high
In short: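 Measured value is growth inhibition of a yeast strain bearing a DNA repair alteration, referenced to vehicle-treated cells.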

[16] = at 5.0 µM (retest, dose inferred, filed as 0.5)
[17] = at 50.0 µM (retest, dose inferred, filed as 5.0)

Measured: growth inhibition

OB(O)c1ccccc1C#Cc1ccccc1
active: [4]; at 50.0 µM 96.3% | [7]; at 50.0 µM 76.8% | [10]; at 50.0 µM 76.8% | [14]; at 50.0 µM 75.8%
inactive: [1]; at 1.2 µM 3% | [1]; at 3.7 µM 4% | [1]; at 11.0 µM 8% | [1]; at 33.0 µM 21% | [1]; at 100.0 µM 27% | [2]; at 1.2 µM -1% | [2]; at 3.7 µM 3% | [2]; at 11.0 µM 12% | [2]; at 33.0 µM 33% | [2]; at 100.0 µM 34% | [3]; at 1.2 µM 1% | [3]; at 3.7 µM 3% | [3]; at 11.0 µM 8% | [3]; at 33.0 µM 14% | [3]; at 100.0 µM 18% | [4]; at 1.2 µM 5% | [4]; at 3.7 µM 13% | [4]; [16] -14% | [4]; at 11.0 µM 20% | [4]; at 33.0 µM 29% | [4]; [17] 21% | [4]; at 100.0 µM 43% | [5]; at 1.2 µM -1% | [5]; at 3.7 µM 6% | [5]; [16] -5% | [5]; at 11.0 µM 12% | [5]; at 33.0 µM 21% | [5]; [17] 1% | [5]; at 50.0 µM 64.5% | [5]; at 100.0 µM 28% | [6]; at 1.2 µM 2% | [6]; at 3.7 µM 2% | [6]; at 11.0 µM 12% | [6]; at 33.0 µM 27% | [6]; at 100.0 µM 37% | [7]; [16] -16% | [7]; [17] 22% | [8]; at 1.2 µM 7% | [8]; at 3.7 µM 9% | [8]; at 11.0 µM 23% | [8]; at 33.0 µM 43% | [8]; at 100.0 µM 40% | [9]; [16] -12% | [9]; [17] 13% | [9]; at 50.0 µM 55.8% | [10]; at 1.2 µM 8% | [10]; at 3.7 µM 2% | [10]; [16] -20% | [10]; at 11.0 µM 21% | [10]; at 33.0 µM 34% | [10]; [17] 43% | [10]; at 100.0 µM 46% | [11]; at 1.2 µM -2% | [11]; at 3.7 µM -1% | [11]; at 11.0 µM 7% | [11]; at 33.0 µM 23% | [11]; at 100.0 µM 24% | [12]; at 1.2 µM -2% | [12]; at 3.7 µM 6% | [12]; at 11.0 µM 4% | [12]; at 33.0 µM 14% | [12]; at 100.0 µM 14% | [13]; at 1.2 µM -1% | [13]; at 3.7 µM -1% | [13]; at 11.0 µM 8% | [13]; at 33.0 µM 19% | [13]; at 100.0 µM 31% | [14]; [16] 13% | [14]; [17] 68% | [15]; at 1.2 µM 1% | [15]; at 3.7 µM 2% | [15]; at 11.0 µM 13% | [15]; at 33.0 µM 41% | [15]; at 100.0 µM 54%

Cn1c(-c2ccc(/C=N\N3CCN(/N=C/c4ccc(-c5c[n+]6ccsc6n5C)cc4)CC3)cc2)c[n+]2ccsc12
active: [1]; at 100.0 µM 75% | [2]; at 100.0 µM 78% | [4]; at 100.0 µM 76% | [5]; at 100.0 µM 82% | [8]; at 100.0 µM 76% | [9]; at 50.0 µM 70.5% | [10]; at 100.0 µM 78% | [11]; at 100.0 µM 90% | [13]; at 100.0 µM 88% | [14]; [17] 73% | [15]; at 100.0 µM 89%
inactive: [1]; at 1.2 µM 14% | [1]; at 3.7 µM 19% | [1]; at 11.0 µM 20% | [1]; at 33.0 µM 16% | [2]; at 1.2 µM 30% | [2]; at 3.7 µM 51% | [2]; at 11.0 µM 49% | [2]; at 33.0 µM 59% | [3]; at 1.2 µM 17% | [3]; at 3.7 µM 27% | [3]; at 11.0 µM 25% | [3]; at 33.0 µM 25% | [3]; at 100.0 µM 69% | [4]; at 1.2 µM 21% | [4]; at 3.7 µM 33% | [4]; [16] 12% | [4]; at 11.0 µM 21% | [4]; at 33.0 µM 11% | [4]; [17] 29% | [4]; at 50.0 µM 18% | [5]; at 1.2 µM 50% | [5]; at 3.7 µM 51% | [5]; [16] 14% | [5]; at 11.0 µM 57% | [5]; at 33.0 µM 41% | [5]; [17] 53% | [5]; at 50.0 µM 30.4% | [6]; at 1.2 µM 16% | [6]; at 3.7 µM 10% | [6]; at 11.0 µM 9% | [6]; at 33.0 µM 14% | [6]; at 100.0 µM 59% | [7]; [16] 18% | [7]; [17] 58% | [7]; at 50.0 µM 25.1% | [8]; at 1.2 µM 40% | [8]; at 3.7 µM 48% | [8]; at 11.0 µM 49% | [8]; at 33.0 µM 52% | [9]; [16] 18% | [9]; [17] 18% | [10]; at 1.2 µM 17% | [10]; at 3.7 µM 26% | [10]; [16] 17% | [10]; at 11.0 µM 25% | [10]; at 33.0 µM 40% | [10]; [17] 35% | [10]; at 50.0 µM 16.4% | [11]; at 1.2 µM -43% | [11]; at 3.7 µM -40% | [11]; at 11.0 µM -31% | [11]; at 33.0 µM 0% | [13]; at 1.2 µM 29% | [13]; at 3.7 µM 32% | [13]; at 11.0 µM 32% | [13]; at 33.0 µM 46% | [14]; [16] 34% | [14]; at 50.0 µM -10.8% | [15]; at 1.2 µM 19% | [15]; at 3.7 µM 34% | [15]; at 11.0 µM 24% | [15]; at 33.0 µM 62%
